Experimental data taken from PubChem BioAssay (NCI).
Compounds without any hit were thinned out: in the full panel of roughly 83,000, 20% have a hit.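 Step 1: grow cells in 96-well plates. Step 2: add test compound at a single concentration. Step 3: incubate 48 h. Step 4: record percent growth.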 Activity calls are given as the source filed them. Rule for the calls: active = growth percent below 10; inactive = the rest.

How the values were obtained:
Experiment in all cases: NCI-60 one-dose screen, 48 h (100 = growth as untreated, 0 = no growth, -100 = all killed)
Conditions in all cases: 10 µM
[1] = test system: RPMI-8226 leukemia
[2] = test system: OVCAR-8 ovarian
[3] = test system: OVCAR-5 ovarian
[4] = test system: OVCAR-4 ovarian
[5] = test system: SK-OV-3 ovarian
[6] = test system: IGROV1 ovarian
[7] = test system: OVCAR-3 ovarian
[8] = test system: HS 578T breast
[9] = test system: NCI/ADR-RES ovarian

Measured: growth

CNCc1cccc2c1OCCCCCC[C@@](C)(O)CC1(CC1)S(=O)(=O)c1ccc(cc1)-c1cnc(N)c(n1)C(=O)N2
active: [1] -31.3% | [2] -65.5% | [3] -89.7% | [4] -76.9% | [5] -87.9% | [6] -91.2% | [7] -91.1% | [8] -40.5% | [9] -92.1%

N[C@@H](CSSC[C@H](N)C(=O)Nc1ccc(OCC2CCCC2)cc1)C(=O)Nc1ccc(OCC2CCCC2)cc1
active: [1] -57.3% | [2] -59.8% | [3] -100% | [4] -96.9% | [5] -97.9% | [6] -92.1% | [7] -86.5% | [8] -61.7% | [9] -77.2%

CC(C)C(=O)Nc1ccc(C(=O)NC(=S)Nc2ccc(C(=O)O)cc2)cc1
inactive: [1] 128% | [2] 111% | [3] 96.6% | [4] 111% | [5] 99.9% | [6] 106% | [7] 91.1% | [8] 98.8% | [9] 104%

O=c1oc2ccc(-c3ccc(F)cc3F)cc2c(=O)n1-c1ccc(F)c(Cl)c1
active: [1] -31% | [2] 3.87% | [3] -5.91% | [5] -9.67% | [7] 3.83% | [8] -0.875% | [9] -15.2%
inactive: [4] 10.5% | [6] 13%

COc1ccc(-c2ccc(/C=N/NC(=O)c3[nH]c4ccc(Br)cc4c3-c3ccccc3)s2)cc1
inactive: [1] 57.7% | [2] 51.9% | [3] 12.8% | [4] 79.6% | [5] 117% | [6] 110% | [7] 97.5% | [8] 54% | [9] 59.9%

Cc1ccc(S(=O)(=O)c2nc(-c3ccccc3)oc2S(=O)(=O)CC(=O)N2CCCC2)cc1
inactive: [5] 68.4% | [6] 18.4% | [8] 20.5%
active: [1] -53.4% | [2] -86.7% | [3] -87.2% | [4] -92.7% | [7] -92.8% | [9] -69.5%
